Experimental findings from PubChem BioAssay (NCI) are described below.

This is part of a sample that, as a whole, favours compounds with a hit. Of some 83,000 tested, about 20% had one in any assay.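 How to read the values: 0–100, growth inhibition (40 = 60% inhibited); 0, no net growth; -100 to 0, cell death (-40 = 40% of starting cells died; -100 = all dead).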 Unmarked numbers belong to inactive results. The source made the active and inactive calls. Rule for the calls: active = growth percent below 10; inactive = the rest.

Experiment in all cases: NCI-60 one-dose screen, 48 h (100 = growth as untreated, 0 = no growth, -100 = all killed)
Common to all, as to conditions: 10 µM unless noted

For experiment [1], the system named is NCI-H23 lung.
Experiment [2] has as its system NCI-H226 lung.
Experiment [3] has as its system NCI-H322M lung.
Experiment [4] deals with HOP-62 NSCLC.
Experiment [5] relates to NCI-H460 lung.
Experiment [6] deals with HOP-92 NSCLC.
The test system of experiment [7] is NCI-H522 lung.
Experiment [8] deals with A549/ATCC NSCLC.
Experiment [9] deals with 786-0 renal.
In experiment [10] the test system is COLO 205 colon.
Experiment [11] concerns DU-145 prostate.
In experiment [12] the test system is K-562 leukemia.
Experiment [13] has as its system MALME-3M melanoma.
The subject of experiment [14] is RXF 393 renal.
For experiment [15], the system named is SF-268 CNS.
The test system of experiment [16] is SF-295 CNS.
For experiment [17], the system named is SF-539 CNS.
Experiment [18] concerns UACC-257 melanoma.
Experiment [19] relates to M14 melanoma.
Experiment [20] relates to MDA-MB-231 breast.

Consider `CCCCOc1ccc(NC(=O)c2sc3nc(C)ccc3c2N)cc1`, for which the growth in experiment [1] was -69.5% (active); in [2], 10.2%; in experiment [3], 40.3%; in [4], 21.9%; in [5] it was 7.45% (active); in [6] it was -37.2% (active). Besides, the growth in experiment [7] was 17.3%; in experiment [8], 0.0895% (active); in [9] it was -78.5% (active); in experiment [10] it was 80.4%; in experiment [11] it was 46.4%; in experiment [12], 9.87% (active). Further, the growth in experiment [13] is 23.3%; in experiment [14], -20.7% (active); in [15] it was 29.8%; in [16], -54% (active); in [17] it was -99.7% (active); in experiment [18], 54.1%. In addition, in experiment [19], the growth was 59.9%.

In the case of `C=C1CC[C@@H]2[C@]3(C)COC(c4cn(-c5ccccc5)nc4-c4ccccc4)O[C@@H]3CC[C@@]2(C)[C@@H]1C/C=C1/C(=O)OC[C@H]1O` (stereo partly drawn), the growth in [1] is -84.7% (active); in experiment [2], -90.4% (active); in [3], 29.1%; in [4], -68.1% (active); in experiment [5] it was -75.9% (active); in [6] it was -88.1% (active). The growth was -88.1% (active) in [7]; -22.2% (active) in [8]; -61.3% (active) in [9]; -90.9% (active) in experiment [10]; 8.33% (active) in experiment [11]; -29.9% (active) in [12]. Moreover, the growth in experiment [13] is -90.2% (active); in experiment [14], -90.8% (active); in experiment [15] it was 8.39% (active); in [16], -97.5% (active); in experiment [17], -98.6% (active); in [18], -77.2% (active). For the same compound, in [19], the growth was -80.4% (active).

With `O=c1[nH]n(C(=S)N/N=C/c2ccccc2Cl)c(=O)c2ccccc12`, the growth was -43.6% (active) in experiment [1]; -19.9% (active) in [2]; 5.29% (active) in experiment [3]; -2.31% (active) in [4]; 14.5% in experiment [5]; -0.742% (active) in experiment [6]. Further, the growth was -61.7% (active) in [7]; 7.02% (active) in experiment [8]; 12.9% in experiment [9]; -60.9% (active) in [10]; 15.1% in experiment [11]; 4.54% (active) in experiment [12]. Further, the growth in experiment [13] was 28.3%; in experiment [14], -57.7% (active); in experiment [15], 28.5%; in experiment [16], 15.9%; in [17], -20.2% (active); in experiment [18], 37.2%. Also, the growth in experiment [19] was -41.9% (active).

`CCOC(=O)C1=C(N)N(c2ccccc2)C2=C(C(=O)CC(C)(C)C2)C1c1cccc(Cl)c1Cl` (stereo not drawn): the growth in experiment [1] is 69.7%; in [2], 40.3%; in [3], 77.8%; in experiment [4], 40.8%; in experiment [5] it was 61%; in experiment [6], -0.828% (active). The growth in experiment [7] was 74.9%; in experiment [8], 60.6%; in experiment [9], 67.7%; in experiment [10], 80.6%; in experiment [11], 81%; in [12], 59.5%. For the same compound, the growth in [13] was 77.6%; in [14] it was 53.4%; in experiment [15], 66%; in [16], 53.5%; in experiment [17], 32.6%; in experiment [18], 85.4%. The growth in [19] is 81%.

As to `COc1ccc(NC(=O)c2sc3nc(C(C)C)ccc3c2N)cc1`, the growth was 75.3% in experiment [1]; 71.7% in [2]; 69.5% in [3]; 93.2% in [4]; 88% in experiment [5]; 61.4% in experiment [6]. Further, the growth in [7] is 75.7%; in [8], 59.2%; in experiment [9], 97.5%; in [10], 113%; in experiment [11], 78.9%; in experiment [12] it was 50%. Further, the growth in [13] was 83.4%; in [14], 89.2%; in [15], 99.7%; in experiment [16], 72.3%; in experiment [17], 84.1%; in [18], 88.7%. In addition, the growth in [19] is 93.4%.

Regarding `CC(C)c1ccc2c(N)c(C(=O)Nc3cccc(C(F)(F)F)c3)sc2n1`, the growth in experiment [1] is 90.5%; in [2], 69.3%; in experiment [3], 81.2%; in experiment [4], 62.6%; in experiment [5], 67.7%; in experiment [6], 82.7%. Also, the growth in experiment [7] is 48.8%; in [8], 78.8%; in experiment [9], 67.9%; in [10] it was 48.2%; in experiment [11], 73.4%; in experiment [12], 8.51% (active). The growth is 80.3% in [13]; 42.1% in experiment [14]; 94.2% in experiment [15]; 64.9% in experiment [16]; 66.6% in experiment [17]; 90.1% in experiment [18]. Also, the growth in experiment [19] is 32.8%.

For `N#Cc1c(-c2ccc(Cl)cc2)nc2n[nH]c(-c3ccc(Cl)cc3)c2c1-c1ccc(C(F)(F)F)cc1`, the growth is -13.5% (active) in experiment [1]; -30.7% (active) in [2]; 10.2% in experiment [3]; -24.2% (active) in experiment [4]; -49.1% (active) in experiment [5]; -25.9% (active) in experiment [6]. For the same compound, the growth in experiment [7] is -14.8% (active); in experiment [8] it was 6.82% (active); in [9] it was -3.14% (active); in [10], -88.5% (active); in experiment [11], 19.8%; in [12], -21.3% (active). The growth in experiment [13] was -25.8% (active); in experiment [14] it was -14.7% (active); in experiment [15] it was 6.49% (active); in experiment [16], -54% (active); in experiment [17], -79.3% (active); in experiment [18], 7.34% (active). Also, the growth in experiment [19] is -53.3% (active).

As for `CC(C)c1sc(NC(=O)c2cc(NC(=O)c3cc(NC(=O)c4cscn4)cn3C)cn2C)nc1C(=O)NCCCN(C)C`, the growth in [1] was -22.3% (active); in experiment [2], -54% (active); in experiment [3], 19.9%; in [4], 16.1%; in [5], 89.9%; in experiment [6], -22.9% (active). The growth is -74.8% (active) in experiment [7]; 105% in experiment [8]; 64.8% in experiment [9]; -63% (active) in experiment [10]; 16.4% in experiment [11]; 8.89% (active) in experiment [12]. Also, the growth in [13] is -51.7% (active); in experiment [20], -33.3% (active); in experiment [14], -47.2% (active); in experiment [15], 16.3%; in experiment [16], 58.7%; in experiment [17], -33.6% (active). For the same compound, the growth in experiment [18] is 7.52% (active); in experiment [19], 45%.
